From PubChem BioAssay (NCI) come the findings set out here.

Test systems include HCT-15 colon; HT29 colon; SNB-75 CNS; SNB-19 CNS; U251 CNS; PC-3 prostate; LOX IMVI melanoma; SK-MEL-28 melanoma.
Common to all, as to test: NCI-60 one-dose screen, 48 h (100 = growth as untreated, 0 = no growth, -100 = all killed)
Holding throughout (details): 10 µM unless noted

Compounds without any hit were thinned out: in the full panel of roughly 83,000, 20% have a hit.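 Each cell line was grown in a 96-well plate and treated with one concentration of compound for 48 hours. Values below 10 were considered active.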 Unmarked numbers belong to inactive results. Calls of active or inactive are those of the source.

Take `COc1ccc2c(c1)CC/C(=C\c1cncc(Br)c1)C2=O`: the growth in the assay with HCT-15 colon was 94.7%; with HT29 colon it was 79.7%; in the assay with SNB-75 CNS, 120%; in the assay on SNB-19 CNS it was 90.7%; in the assay on U251 CNS, 85.9%; in the assay on PC-3 prostate it was 92.7%. The growth with LOX IMVI melanoma is 88.3%.

In the case of `COc1ccc(CN2c3ccccc3Oc3ccccc32)cc1O`, the growth was 28.1% in the assay with HCT-15 colon; 72.7% in the assay on HT29 colon; 27.4% in the assay on SNB-75 CNS; 34.9% with SNB-19 CNS; 24% in the assay on U251 CNS; 31.4% in the assay on PC-3 prostate. The growth with LOX IMVI melanoma is 39.5%.

Turning to `COc1ccc(/C=C\c2cc(OC)c(OC)c(OC)c2)cc1OCC(=O)Nc1ccc2nc(C)sc2c1`, the growth is 28.3% in the assay with HCT-15 colon; 29.2% with HT29 colon; 26.9% in the assay on SNB-75 CNS; 57.4% in the assay with SNB-19 CNS; 38.3% in the assay with U251 CNS; 23.4% in the assay with PC-3 prostate. Moreover, in the assay on LOX IMVI melanoma, the growth was 49.6%.

Regarding `CC/C=C\C[C@H]1C/C=C2/C(=O)C=C[C@H]2C/C=C\CCCC(=O)O1`, the growth in the assay with HCT-15 colon was 29.8%; in the assay on HT29 colon, 6.12% (active); in the assay on SNB-75 CNS, 38.6%; with SNB-19 CNS it was 40.3%; in the assay on U251 CNS it was 10.4%; in the assay with PC-3 prostate it was 36%. In addition, in the assay on LOX IMVI melanoma, the growth is 6.07% (active).

`O=C1c2c(O)cc(O)cc2-c2c(-c3ccc(O)cc3)oc3cc(O)cc1c23`: the growth with HCT-15 colon is 57.5%; in the assay with HT29 colon, 88.8%; in the assay on SNB-75 CNS, 26.4%; with SNB-19 CNS, 44.8%; in the assay on U251 CNS it was 25.5%; in the assay with PC-3 prostate it was 50.5%. For the same compound, in the assay on LOX IMVI melanoma, the growth was 17.9%.

Consider `C=C1C(=O)O[C@H]2[C@H]1CC/C(COC(=O)NCCc1ccc(OC)c(OC)c1)=C\CC[C@@]1(C)O[C@@H]21`, for which the growth in the assay with HCT-15 colon was 61.7%; in the assay with HT29 colon, 32.8%; in the assay on SNB-75 CNS, 61.2%; in the assay with SNB-19 CNS, 90.1%; in the assay on U251 CNS, 76.8%; with PC-3 prostate, 78.8%. In addition, the growth with LOX IMVI melanoma was 75%.

As to `COc1cc2c(cc1O)CC[C@@H]1[C@@H]2CC[C@]2(C)[C@@H](OCCN(C)C)CC[C@@H]12`, the growth in the assay with HCT-15 colon was 34%; with HT29 colon it was 3.38% (active); in the assay with SNB-75 CNS, 17.8%; in the assay on SNB-19 CNS, 52.4%; in the assay on U251 CNS it was 27.4%; in the assay with PC-3 prostate, 45.4%. Also, in the assay with LOX IMVI melanoma, the growth was 52.5%.

Take `COc1ccc(-c2nnc(SCC(=O)c3ccc(Cl)cc3)o2)cc1`: the growth in the assay with HCT-15 colon was 104%; in the assay with HT29 colon, 96%; with SNB-75 CNS it was 88.8%; in the assay on SNB-19 CNS, 101%; with U251 CNS it was 99.8%; with PC-3 prostate, 101%. Further, the growth in the assay on LOX IMVI melanoma is 97.1%.

Turning to `C=C1C(=O)O[C@H]2[C@H]1CC/C(C=Nc1ccc(C(F)(F)F)cc1N)=C\CC[C@@]1(C)O[C@@H]21`, the growth in the assay with HCT-15 colon is 2.23% (active); in the assay on HT29 colon, 1.96% (active); in the assay on SNB-75 CNS, 41.1%; in the assay with SNB-19 CNS, 44%; in the assay on U251 CNS, 14.6%; in the assay with PC-3 prostate, 14.2%. In the assay with LOX IMVI melanoma, the growth is -48.9% (active).

Turning to `CC/C=C\C[C@H](O)C/C=C1/C(=O)C=C[C@@]1(C)C/C=C\CCCC(=O)OC`, the growth in the assay on HCT-15 colon is 101%; with HT29 colon, 110%; in the assay on SNB-75 CNS it was 99.1%; in the assay with SNB-19 CNS, 101%; in the assay with U251 CNS, 94.2%; in the assay on PC-3 prostate it was 96.1%. Further, in the assay on LOX IMVI melanoma, the growth was 94.3%.

With `COc1ccc2c(c1)C(=O)/C(=C/c1cccnc1)CC2`, the growth was 92.8% in the assay on HCT-15 colon; 92.5% in the assay with HT29 colon; 91.6% in the assay on SNB-75 CNS; 88.7% in the assay with SNB-19 CNS; 86.7% in the assay on U251 CNS; 101% in the assay with PC-3 prostate. Further, the growth with LOX IMVI melanoma was 88.5%.

Take `CCN(CC)CCCCNc1c2ccc(Cl)cc2nc2ccc(OC)cc12`: the growth was -21.2% (active) in the assay with HCT-15 colon; 3.91% (active) with HT29 colon; -95.3% (active) with SNB-75 CNS; 1.53% (active) in the assay on SNB-19 CNS; -9.07% (active) in the assay with U251 CNS; -45.9% (active) with PC-3 prostate. In addition, the growth in the assay with LOX IMVI melanoma was -57.3% (active); in the assay on SK-MEL-28 melanoma, -82.5% (active).

Take `CCCCC[C@H]1C/C=C2/C(=O)C=C[C@@H]2C/C=C\CCCC(=O)O1`: the growth was -18.8% (active) with HCT-15 colon; -69.1% (active) with HT29 colon; -33.6% (active) in the assay on SNB-75 CNS; 1.16% (active) with SNB-19 CNS; -78.2% (active) in the assay with U251 CNS; -38.4% (active) with PC-3 prostate. Besides, in the assay with LOX IMVI melanoma, the growth is -79.1% (active).

`O=C1Nc2c(ccc(Cl)c2Cl)/C1=C\c1ccc(C(F)(F)F)cc1`: the growth was 81.9% with HCT-15 colon; 74.4% with HT29 colon; 73.4% in the assay on SNB-75 CNS; 81.6% in the assay with SNB-19 CNS; 74.2% in the assay with U251 CNS; 62.5% in the assay on PC-3 prostate. The growth in the assay with LOX IMVI melanoma was 67%; in the assay with SK-MEL-28 melanoma, 97.4%.

For `C/C1=C\CC[C@@]2(C)O[C@H]2[C@H]2OC(=O)C(CN3CCN(CC4C(=O)O[C@H]5[C@H]4CC/C(C)=C/CC[C@@]4(C)O[C@@H]54)CC3)[C@@H]2CC1` (stereo partly specified), the growth with HCT-15 colon is 95%; in the assay on HT29 colon, 104%; in the assay with SNB-75 CNS, 85.4%; with SNB-19 CNS it was 99.2%; in the assay with U251 CNS it was 94%; in the assay with PC-3 prostate, 92%. Also, the growth in the assay with LOX IMVI melanoma was 93.7%.

Turning to `COc1cccc(-c2nc(SCC(=O)Nc3ccc(C(=O)/C=C/c4ccc(OC)c(OC)c4)cc3)[nH]c(=O)c2C#N)c1`, the growth was 83.6% in the assay with HCT-15 colon; 102% with HT29 colon; 71.8% in the assay on SNB-75 CNS; 76.3% in the assay on SNB-19 CNS; 85.3% in the assay with U251 CNS; 100% in the assay with PC-3 prostate. The growth in the assay on LOX IMVI melanoma was 81.4%.

`NC(=NCCCOc1ccc(Cl)cc1)Nc1ccc(C(F)(F)F)cc1`: the growth in the assay on HCT-15 colon was 54%; in the assay on HT29 colon, 3.11% (active); with SNB-75 CNS, 35.4%; in the assay on SNB-19 CNS, 26.4%; in the assay on U251 CNS, 33%; in the assay with PC-3 prostate, 26.9%. In the assay with LOX IMVI melanoma, the growth is 9.81% (active).
